# Data as given in PubChem BioAssay.
# Calls of active or inactive are those of the source.
# Legend:
# [1] = E. coli DRC41 culture turbidity changes, primary screen, E. coli filamentation inducer project, strain DRC41, OD650, 48 h (AID 1152);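 further: E. coli MC1000 strain DRC41 lacking acrAB efflux pump and sulA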; conditions: E. coli DRC41 (acrAB sulA), higher = more signal, called active from +8 up or from −8 down
# [2] = small-molecule binders of probe aLefty1, primary screen, biochemical, small-molecule microarray, 635/667 nm fluorescence (AID 1153); conditions: higher = more signal;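 further: score merges spot fluorescence with signal-to-noise ratio from the scanned slide images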
# [3] = PSAC antagonists in infected red cells, primary screen, cell-based, P. falciparum Indochina, OD700, 1 h (AID 1154); conditions: P. falciparum Indochina infected RBC osmotic lysis, higher = more signal, called active from +8 up or from −8 down
# [4] = PSAC antagonists in infected red cells, primary screen, cell-based, P. falciparum Indochina, OD700, 2 h (AID 1155);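 further: lysis reports solute entry through the parasite surface anion channel PSAC; channel blockers reduce lysis of infected cells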; conditions: P. falciparum Indochina infected erythrocytes, osmotic lysis OD700; higher = more signal, called active from +8 up or from −8 down
# [5] = osmotic lysis modulators in infected erythrocytes, primary screen, PSAC antagonist project, cell-based, P. falciparum Indochina, OD700, 3 h (AID 1156); conditions: higher = more signal, called active from +8 up or from −8 down
# [6] = PSAC antagonists in infected red cells, primary screen, cell-based, P. falciparum Indochina, OD700, 18 h (AID 1157); conditions: P. falciparum Indochina infected erythrocytes, osmotic lysis OD700, 18 h; higher = more signal, called active from +8 up or from −8 down
# [7] = modulators of S6 phosphorylation in cells, primary screen, cell-based, A549, cytoblot, luminescence, serum-stimulated (AID 1158); conditions: A549 phospho-S6 cytoblot, 5 h, higher = more signal;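 further: serum-stimulated A549 lung adenocarcinoma cells; signal is phosphorylated S6 detected by cytoblot immunostaining with HRP secondary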
# [8] = target: NADPH oxidase 2 (Homo sapiens) (UniProt P04839); test: NOX2-dependent H2O2 signal modulators, primary screen, NOX inhibitor project, cell-based, HEK293-NOX2, PMA-stimulated, Amplex Red fluorescence (AID 1159); conditions: 45 min, higher = more signal, called active from +8 up or from −8 down; further: test concentration not given here
# [9] = target: NADPH oxidase 4 (Homo sapiens) (UniProt Q9NPH5); test: NOX4-dependent H2O2 signal modulators, primary screen, NOX inhibitor project, cell-based, HEK293-NOX4, tetracycline-induced, Amplex Red fluorescence (AID 1160); conditions: 45 min, higher = more signal, called active from +8 up or from −8 down
# [10] = target: NADPH oxidase 5 (Homo sapiens) (UniProt Q96PH1); test: NOX5-dependent H2O2 signal modulators, primary screen, NOX inhibitor project, cell-based, HEK293-NOX5, Amplex Red fluorescence (AID 1161); conditions: HEK293-NOX5, ionomycin, 45 min, higher = more signal
# [11] = A549 cell viability effects, profiling panel, calcein-AM fluorescence, 48 h, basal (AID 1162); conditions: higher = more signal; further: test concentration not given here
# [12] = adipocyte viability effects, profiling panel, cell-based, 3T3-L1 adipocytes, calcein-AM fluorescence, 48 h, basal (AID 1163); conditions: 3T3-L1 adipocytes viability, higher = more signal; further: test concentration not given here
# [13] = HepG2 cell viability effects, profiling panel, calcein-AM fluorescence, 48 h, basal (AID 1164); conditions: higher = more signal; further: test concentration not given here
# [14] = MM1S cell viability effects, profiling panel, calcein-AM fluorescence, 48 h, basal (AID 1165); conditions: higher = more signal;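 further: viability of MM1S multiple myeloma cells under basal unstimulated conditions; test concentration not given here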
# [15] = basal RPMI8226 viability, no added stimulus, profiling panel, cell-based, calcein-AM fluorescence, 48 h, PK04 Diversity Set (AID 1166); conditions: RPMI8226 myeloma viability, higher = more signal;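 further: cells grown under basal conditions without added stimulus; test concentration not given here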
# [16] = basal HepG2 mitochondrial membrane potential changes, profiling panel, cell-based, JC-1 fluorescence, 24 h, 100 nL compound (AID 1167); conditions: higher = more signal; further: test concentration not given here
# [17] = basal 3T3-L1 adipocyte mitochondrial potential changes, profiling panel, cell-based, JC-1 fluorescence, 3T3-L1 adipocytes, 24 h, 100 nL compound (AID 1168); conditions: JC-1 mitochondrial fluorescence, higher = more signal, called active from +8 up or from −8 down; further: test concentration not given here
# [18] = basal RPMI8226 mitochondrial membrane potential changes, profiling panel, cell-based, JC-1 fluorescence, 24 h, 100 nL compound (AID 1169); conditions: RPMI8226 myeloma, JC-1 mitochondrial potential fluorescence, higher = more signal; further: test concentration not given here
# [19] = basal MM1S mitochondrial membrane potential changes, profiling panel, cell-based, JC-1 fluorescence, 24 h, 100 nL compound (AID 1170); conditions: higher = more signal; further: test concentration not given here
# [20] = A549 lung cancer cell viability effects, profiling panel, resazurin fluorescence, 24 h, PK04 Diversity Set (AID 1171); conditions: higher = more signal, called active from +8 up or from −8 down; further: test concentration not given here
# NADPH oxidase 4 (Homo sapiens), sequence (Q9NPH5 whole entry, looked up): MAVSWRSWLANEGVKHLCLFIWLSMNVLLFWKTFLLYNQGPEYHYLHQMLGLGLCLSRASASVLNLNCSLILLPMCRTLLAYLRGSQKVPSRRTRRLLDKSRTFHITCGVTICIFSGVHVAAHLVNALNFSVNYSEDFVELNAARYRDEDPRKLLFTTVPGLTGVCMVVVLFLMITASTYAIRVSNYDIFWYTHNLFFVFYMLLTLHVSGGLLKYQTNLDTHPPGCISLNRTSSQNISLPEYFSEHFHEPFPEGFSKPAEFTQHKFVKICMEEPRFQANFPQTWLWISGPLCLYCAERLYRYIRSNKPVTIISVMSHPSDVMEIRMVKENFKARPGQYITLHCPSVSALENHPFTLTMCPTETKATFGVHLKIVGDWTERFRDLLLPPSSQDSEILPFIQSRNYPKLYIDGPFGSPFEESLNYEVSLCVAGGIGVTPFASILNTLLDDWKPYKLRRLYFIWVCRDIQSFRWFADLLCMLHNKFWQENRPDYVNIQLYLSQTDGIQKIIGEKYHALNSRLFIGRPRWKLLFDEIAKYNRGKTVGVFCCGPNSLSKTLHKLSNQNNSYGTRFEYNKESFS
# NADPH oxidase 2 (Homo sapiens), sequence (P04839 whole entry, looked up): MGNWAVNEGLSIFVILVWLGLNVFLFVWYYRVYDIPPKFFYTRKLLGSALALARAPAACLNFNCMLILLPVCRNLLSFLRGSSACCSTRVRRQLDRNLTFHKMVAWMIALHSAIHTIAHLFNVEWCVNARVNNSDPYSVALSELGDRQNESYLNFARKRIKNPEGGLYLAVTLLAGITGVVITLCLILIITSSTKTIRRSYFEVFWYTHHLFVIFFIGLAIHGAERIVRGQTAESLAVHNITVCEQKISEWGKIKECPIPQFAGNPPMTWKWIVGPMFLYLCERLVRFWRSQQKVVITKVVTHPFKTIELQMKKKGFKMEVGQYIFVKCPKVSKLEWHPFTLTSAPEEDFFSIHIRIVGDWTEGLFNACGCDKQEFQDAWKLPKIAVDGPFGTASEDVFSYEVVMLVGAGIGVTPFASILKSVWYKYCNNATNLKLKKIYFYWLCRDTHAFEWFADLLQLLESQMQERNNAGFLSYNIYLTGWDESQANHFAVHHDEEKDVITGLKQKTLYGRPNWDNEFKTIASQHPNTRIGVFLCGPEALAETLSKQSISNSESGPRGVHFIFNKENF
# NADPH oxidase 5 (Homo sapiens), sequence (Q96PH1 whole entry, looked up): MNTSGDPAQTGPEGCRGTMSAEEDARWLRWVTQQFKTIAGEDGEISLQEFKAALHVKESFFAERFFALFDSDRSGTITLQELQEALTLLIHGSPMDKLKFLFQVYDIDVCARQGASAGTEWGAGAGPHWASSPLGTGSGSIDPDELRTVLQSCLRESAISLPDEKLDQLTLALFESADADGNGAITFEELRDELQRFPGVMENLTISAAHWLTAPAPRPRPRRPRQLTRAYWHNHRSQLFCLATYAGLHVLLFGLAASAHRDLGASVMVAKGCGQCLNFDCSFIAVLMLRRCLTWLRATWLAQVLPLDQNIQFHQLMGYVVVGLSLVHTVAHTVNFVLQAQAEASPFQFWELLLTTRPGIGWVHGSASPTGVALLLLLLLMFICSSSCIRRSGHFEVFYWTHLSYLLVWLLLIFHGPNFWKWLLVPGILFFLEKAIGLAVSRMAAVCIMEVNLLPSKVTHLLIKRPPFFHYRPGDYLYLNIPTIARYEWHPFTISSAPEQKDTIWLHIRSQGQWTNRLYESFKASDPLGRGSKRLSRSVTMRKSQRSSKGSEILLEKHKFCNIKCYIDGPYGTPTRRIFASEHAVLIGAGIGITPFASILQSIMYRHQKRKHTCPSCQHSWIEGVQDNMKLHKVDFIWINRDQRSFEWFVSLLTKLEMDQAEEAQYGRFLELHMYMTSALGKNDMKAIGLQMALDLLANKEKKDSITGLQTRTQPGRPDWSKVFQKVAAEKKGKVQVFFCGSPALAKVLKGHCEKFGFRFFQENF
Compound,z-score [1],composite z-score [2],z-score [3],z-score [4],z-score [5],z-score [6],z-score [7],z-score [8],z-score [9],z-score [10],z-score [11],z-score [12],z-score [13],z-score [14],z-score [15],z-score [16],z-score [17],z-score [18],z-score [19],z-score [20]
COCCCNC(=O)[C@@]1(Sc2ccc(C)cc2)CC(=O)N(C2CCCCC2)[C@@H]1c1ccc(CO)cc1I,-0.251 (inactive),-0.649,4.53 (inactive),0.678 (inactive),0.0232 (inactive),0.5 (inactive),-0.0285,0.625 (inactive),-0.102 (inactive),1.43,0.564,-0.363,0.0565,-2.54,-2.33,0.634,-0.201 (inactive),-0.126,-1.24,0.804 (inactive)
C#CCN(C/C=C/c1ccccc1)[C@H](CO[Si](C)(C)C(C)(C)C)c1ccccc1,-0.78 (inactive),-0.346,0.829 (inactive),0.984 (inactive),1.05 (inactive),-0.161 (inactive),-0.0623,1.64 (inactive),0.447 (inactive),-0.419,-0.909,-0.0156,-0.676,-0.848,-2.58,-2.55,0.155 (inactive),-0.352,0.653,0.403 (inactive)
C=C(CCCC)C(=O)CC[C@H](OC(=O)c1cccnc1)c1ccc(CO)o1,-0.348 (inactive),0.3,2.21 (inactive),0.101 (inactive),0.217 (inactive),0.038 (inactive),-0.253,1.25 (inactive),0.532 (inactive),-0.454,-0.489,-0.175,0.0768,0.187,-0.0395,-1.48,-0.572 (inactive),-0.577,-0.283,-0.0291 (inactive)
Cc1ccc(S[C@]2(C(=O)NCC(F)(F)F)CC(=O)N(C3CCCCC3)[C@@H]2c2ccc(CO)cc2)cc1,0.344 (inactive),0.123,1.58 (inactive),0.525 (inactive),0.621 (inactive),0.157 (inactive),-0.14,-0.941 (inactive),0.03 (inactive),0.192,0.815,0.132,0.844,-1.03,-0.758,1.11,0.466 (inactive),0.0558,-0.42,-0.0508 (inactive)
C=CCC(OC(C)=O)[C@@H]1[C@@H](N(Cc2ccc(-c3ccccc3)cc2)C(=O)c2ccc(C)cc2)c2cc(OCCCO)ccc2N1C(=O)c1ccc2ccccc2c1 (stereo not given in full),2.09 (inactive),0.0367,0.0032 (inactive),-0.792 (inactive),-1.31 (inactive),-1.33 (inactive),1.18,-0.167 (inactive),0.972 (inactive),1.94,2.26,0.558,1.71,0.697,-0.481,3.18,-0.379 (inactive),0.0174,0.593,0.864 (inactive)
C=CCC(OC(C)=O)[C@@H]1[C@@H](N(Cc2ccc(-c3cccc(C(F)(F)F)c3)o2)C(=O)Cc2ccc(F)cc2)c2cc(OCCCO)ccc2N1C(=O)c1ccc2ccccc2n1 (stereo not given in full),-0.994 (inactive),-0.024,1.53 (inactive),-0.0905 (inactive),-0.592 (inactive),0.0644 (inactive),-0.47,0.249 (inactive),0.919 (inactive),1.13,0.0993,0.639,0.722,-0.911,-0.733,2.09,0.484 (inactive),-0.134,0.143,0.14 (inactive)
COc1ccc(NN2C(C(O)c3cc(C(F)(F)F)cc(C(F)(F)F)c3)C=CC3C(=O)N(C4CCCCC4)C(=O)C32)cc1 (stereo not given),-0.523 (inactive),1.41,1.62 (inactive),0.507 (inactive),0.545 (inactive),0.632 (inactive),-0.35,-0.934 (inactive),-1.64 (inactive),-1.35,-0.557,-0.826,0.837,-0.167,-1.31,-1.68,0.0313 (inactive),0.139,-1.14,-0.35 (inactive)
COc1ccc([Si](C)(C)[C@H]2[C@H](CCO)O[C@@]3(C(=O)N(Cc4ccccc4)c4ccc(N(C=O)c5ccccc5)cc43)[C@@H]2C)cc1,0.352 (inactive),0.0927,5.68 (inactive),2.52 (inactive),1.12 (inactive),1.28 (inactive),0.456,-0.98 (inactive),0.184 (inactive),1.23,-0.108,0.288,-3.3,-0.622,-2.82,0.553,-0.00912 (inactive),-0.914,-1.27,-1.25 (inactive)
